Here are results for eight compounds from PubChem BioAssay (Tox21).

Structures are written as SMILES. “And” between values parts separate entries of the source, which are not always exact repeats. Equal values may be shown once. Results filed as inconclusive are left out. A structure can be active in one record and inactive in another. The source made the active and inactive calls. Unless noted, the call rests on the fitted dose curve; in most records, active means well fitted curve in the direction sought with a large enough effect in the repeat runs; inconclusive means weak or mixed curves; inactive means no such curve, though single readings can be large; an effect the other way counts as inactive or inconclusive.

Test [1] is described as follows: qHTS assay to identify small molecule antagonists of the thyroid receptor (TR) signaling pathway (AID 743065). Further: nearly all actives have a fitted effect of over 55% in size. Further: potency means the concentration at half of the fitted maximal effect. On activity, negative = inhibition: series mostly up to about 70 µM. The method in brief:
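Antagonism measured as loss of luciferase signal in GH3 cells stably carrying a TRE-luciferase reporter, co-treated with compound and T3 (1 nM final) for 23.5 h at 37 C. Viability was read in the same well by CellTiter-Fluor.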
For orientation: qHTS replaces the single test concentration by a dilution series.

Test [2] deals with thyroid hormone receptor (rat, GH3 cells). In words: qHTS assay to identify small molecule agonists of the thyroid receptor (TR) signaling pathway (AID 743066; calls by dose curve).
The nature of test [3]: qHTS assay to identify small molecule antagonists of the estrogen receptor alpha (ER-alpha) signaling pathway - cell viability counter screen (AID 743074; calls by dose curve;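 further: HEK293 cells carrying ER-alpha-UAS-bla reporter stimulated with 17beta-estradiol; nearly all actives have a fitted effect of over 45% in size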; further: potency means the concentration at half of the fitted maximal effect).
A short description of test [4]: qHTS assay to identify small molecule antagonists of the estrogen receptor alpha (ER-alpha) signaling pathway using the BG1 cell line - cell viability counter screen (AID 743081).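 Further: compound given together with 17beta-estradiol as the ER stimulus; nearly all actives have a fitted effect of over 45% in size.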 Further: potency means the concentration at half of the fitted maximal effect. On activity change, negative = cytotoxicity: series mostly up to about 70 µM.
Another test addresses Aromatase (Homo sapiens) (UniProt P11511). Nature of the test: qHTS assay to identify aromatase inhibitors (AID 743083). Further: nearly all actives have a fitted effect of over 55% in size. Further: potency means the concentration at half of the fitted maximal effect. On activity, negative = inhibition: series mostly up to about 70 µM.
Test [5] is described as follows: qHTS assay to identify aromatase inhibitors - cell viability counter screen (AID 743084).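 Further: cells stimulated with testosterone during compound exposure; nearly all actives have a fitted effect of over 55% in size.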 Further: potency means the concentration at half of the fitted maximal effect.
The target of test [6] is Aryl hydrocarbon receptor (Homo sapiens) (UniProt P35869). In words: qHTS assay to identify small molecule that activate the aryl hydrocarbon receptor (AhR) signaling pathway (AID 743085).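 Further: HG2L7.5c1 human HepG2 liver cells with stably integrated DRE-driven firefly reporter; series mostly up to about 70 µM; nearly all actives have a fitted effect of over 15% in size.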 The gist of the method: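 HepG2 cells stably carrying a 20-DRE firefly luciferase reporter (HG2L7.5c1) treated with compound for 24 hr at 37C. Luciferase read by ONE-Glo luminescence, with CellTiter-Fluor viability read first.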

Test [7] is described as follows: qHTS assay to identify small molecule that activate the aryl hydrocarbon receptor (AhR) signaling pathway - cell viability counter screen (AID 743086). Further: nearly all actives have a fitted effect of over 45% in size. Further: potency means the concentration at half of the fitted maximal effect. On viability change, negative = cytotoxic: series mostly up to about 70 µM. The method in brief:
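Cytotoxicity counter screen: CellTiter-Fluor signal (30 min, 37 C) in 4000 HepG2 cells/well carrying the DRE-luciferase reporter, following 24 h compound exposure at 37 C.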

Test [8] deals with Peroxisome proliferator-activated receptor gamma (Homo sapiens) (UniProt P37231). In words: qHTS assay to identify small molecule agonists of the peroxisome proliferator-activated receptor gamma (PPARg) signaling pathway (AID 743094; active means well fitted activation curve with a large enough effect in the signal ratio in the repeat runs, not every such curve was filed as active; the % refers to the signal ratio). The gist of the method:
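Quantitative HTS agonist mode: stable HEK293H line with UAS-beta-lactamase reporter under PPARg control, 17 h compound exposure at 37C, fluorescence after 1 h FRET substrate loading at room temperature.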

Test [9] has the same target. In words: qHTS assay to identify small molecule antagonists of the peroxisome proliferator-activated receptor gamma (PPARg) signaling pathway (AID 743191; calls by dose curve; further: series mostly up to about 63 µM; nearly all actives have a fitted effect of over 30% in size). The gist of the method:
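Beta-lactamase reporter under UAS control in HEK293H PPARg-bla cells; compound treatment 17 h at 37C. Read-out: fluorescence intensity after 1 h room-temperature incubation with LiveBLAzer B/G FRET substrate.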

Test [10] can be described thus: qHTS assay to identify small molecule antagonists of the peroxisome proliferator-activated receptor gamma (PPARg) signaling pathway - cell viability counter screen (AID 743194). Further: nearly all actives have a fitted effect of over 55% in size. Further: potency means the concentration at half of the fitted maximal effect. The method in brief:
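Viability was measured as CellTiter-Glo luminescence in GeneBLAzer PPARg UAS-bla HEK293H cells. These cells had been exposed 17 h at 37 C to compounds together with rosiglitazone at 50 nM final, with the beta-lactamase readout taken in the same wells.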

The nature of test [11]: qHTS assay for small molecule agonists of the antioxidant response element (ARE) signaling pathway - cell viability counter screen (AID 743203; calls by dose curve; further: nearly all actives have a fitted effect of over 55% in size; further: potency means the concentration at half of the fitted maximal effect). The gist of the method:
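Seeded at 2,000 cells/well, ARE-bla HepG2 cells were incubated 5 hrs before compound addition. After 16 hrs of treatment at 37C with 5% CO2, CellTiter-Glo reagent was added and luminescence read 30 min later.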

Test [12] is described as follows: qHTS assay for small molecule activators of the heat shock response signaling pathway (AID 743210; active means well fitted activation curve with a large enough effect in the signal ratio in the repeat runs, with a control signal flat, not every such curve was filed as active; the % refers to the signal ratio;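 further: HeLa cells with beta-lactamase reporter driven by heat shock elements; series mostly up to about 63 µM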). The method in brief: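 In HSE-bla HeLa cells, 5 h compound incubation (37 C) precedes addition of LiveBLAzer B/G substrate; after 2.5 h at room temperature, fluorescence intensity indicates reporter induction.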
A short description of test [13]: qHTS assay to identify small molecule agonists of the peroxisome proliferator-activated receptor delta (PPARd) signaling pathway - cell viability counter screen (AID 743211). Further: nearly all actives have a fitted effect of over 55% in size. Further: potency means the concentration at half of the fitted maximal effect. The gist of the method: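 PPARd-bla HEK293H cells (3000/well) were pre-incubated 5 h at 37 C, then exposed to compound for 17 h at 37 C. After 2 h with LiveBLAzer substrate, CellTiter-Glo was added to the same wells; luminescence read after 30 min at room temperature.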

A short description of test [14]: qHTS assay for small molecule agonists of the antioxidant response element (ARE) signaling pathway (AID 743202; active means well fitted activation curve with a large enough effect in the signal ratio in the repeat runs, not every such curve was filed as active; the % refers to the signal ratio). The method in brief:
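An ARE-responsive beta-lactamase gene stably integrated in HepG2 cells serves as reporter. After 5 h plating and 16 h compound incubation at 37 C, fluorescence of the B/G FRET substrate was measured.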

Test [15] is described as follows: qHTS assay for small molecule activators of the heat shock response signaling pathway - cell viability counter screen (AID 743209). Further: nearly all actives have a fitted effect of over 50% in size. Further: potency means the concentration at half of the fitted maximal effect. The gist of the method: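 First, HSE-bla HeLa cells were seeded at 1500 cells/well and kept overnight at 37 C. Next, compounds were pinned in and incubated 5 h. After the FRET substrate step, CellTiter-Glo was added and luminescence read 30 min later.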

The target of test [16] is Estrogen receptor (Homo sapiens) (UniProt P03372). Nature of the test: qHTS assay to identify small molecule agonists of the estrogen receptor alpha (ER-alpha) signaling pathway (AID 743075; calls by dose curve;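 further: HEK293 GripTite cells with ER-alpha and UAS-driven beta-lactamase reporter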).
On the % scale 0 is the no-effect control and ±100 the full control effect.

Aryl hydrocarbon receptor (Homo sapiens), sequence (P35869 whole entry, looked up): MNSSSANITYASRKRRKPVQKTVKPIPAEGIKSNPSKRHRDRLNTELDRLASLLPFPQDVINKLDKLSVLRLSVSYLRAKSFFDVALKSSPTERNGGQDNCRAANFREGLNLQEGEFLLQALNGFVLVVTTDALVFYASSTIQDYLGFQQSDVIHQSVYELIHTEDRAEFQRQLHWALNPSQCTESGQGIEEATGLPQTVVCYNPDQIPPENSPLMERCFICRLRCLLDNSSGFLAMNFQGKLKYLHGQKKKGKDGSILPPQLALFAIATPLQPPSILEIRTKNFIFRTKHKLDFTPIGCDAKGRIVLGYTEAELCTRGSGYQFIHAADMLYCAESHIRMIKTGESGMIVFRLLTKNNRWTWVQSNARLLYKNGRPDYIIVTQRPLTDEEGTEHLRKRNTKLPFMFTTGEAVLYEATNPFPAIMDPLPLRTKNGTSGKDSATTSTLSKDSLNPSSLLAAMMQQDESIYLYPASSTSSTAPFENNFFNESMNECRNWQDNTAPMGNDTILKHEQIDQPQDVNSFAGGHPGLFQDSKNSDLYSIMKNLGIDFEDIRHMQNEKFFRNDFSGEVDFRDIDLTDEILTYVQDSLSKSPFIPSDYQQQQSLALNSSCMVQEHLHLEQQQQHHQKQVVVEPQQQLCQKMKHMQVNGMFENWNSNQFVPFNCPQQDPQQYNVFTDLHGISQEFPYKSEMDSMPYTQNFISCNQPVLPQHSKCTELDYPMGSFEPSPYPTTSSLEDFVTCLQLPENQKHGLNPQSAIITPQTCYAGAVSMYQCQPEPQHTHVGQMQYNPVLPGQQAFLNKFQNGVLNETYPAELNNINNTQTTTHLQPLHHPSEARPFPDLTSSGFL
Peroxisome proliferator-activated receptor gamma (Homo sapiens), sequence (P37231 whole entry, looked up): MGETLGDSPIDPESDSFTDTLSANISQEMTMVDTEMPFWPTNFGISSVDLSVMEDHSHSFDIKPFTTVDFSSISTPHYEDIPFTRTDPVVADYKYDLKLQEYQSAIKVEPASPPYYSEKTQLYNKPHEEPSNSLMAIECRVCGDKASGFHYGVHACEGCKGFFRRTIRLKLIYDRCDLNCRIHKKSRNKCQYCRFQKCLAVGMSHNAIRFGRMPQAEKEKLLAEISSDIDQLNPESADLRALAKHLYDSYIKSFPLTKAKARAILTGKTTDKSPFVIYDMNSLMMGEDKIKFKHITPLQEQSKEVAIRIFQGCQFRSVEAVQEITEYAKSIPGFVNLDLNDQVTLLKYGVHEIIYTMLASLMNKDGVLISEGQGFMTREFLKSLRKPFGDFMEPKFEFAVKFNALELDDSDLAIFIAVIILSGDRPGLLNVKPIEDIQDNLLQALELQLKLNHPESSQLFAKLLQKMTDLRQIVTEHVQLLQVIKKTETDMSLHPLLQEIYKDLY
Aromatase (Homo sapiens), sequence (P11511 whole entry, looked up): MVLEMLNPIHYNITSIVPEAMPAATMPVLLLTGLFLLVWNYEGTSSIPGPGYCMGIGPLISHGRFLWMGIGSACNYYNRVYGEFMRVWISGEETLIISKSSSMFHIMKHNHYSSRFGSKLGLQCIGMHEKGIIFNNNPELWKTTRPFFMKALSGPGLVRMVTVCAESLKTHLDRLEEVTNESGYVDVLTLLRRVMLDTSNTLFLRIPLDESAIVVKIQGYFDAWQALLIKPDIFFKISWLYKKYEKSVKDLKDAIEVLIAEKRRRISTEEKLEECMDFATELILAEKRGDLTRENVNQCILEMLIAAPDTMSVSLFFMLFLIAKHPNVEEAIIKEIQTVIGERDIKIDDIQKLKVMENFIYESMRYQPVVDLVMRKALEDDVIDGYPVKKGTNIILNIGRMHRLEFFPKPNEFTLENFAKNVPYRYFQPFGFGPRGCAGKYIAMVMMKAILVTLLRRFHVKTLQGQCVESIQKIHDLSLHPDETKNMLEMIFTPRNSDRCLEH
Estrogen receptor (Homo sapiens), sequence (P03372 whole entry, looked up): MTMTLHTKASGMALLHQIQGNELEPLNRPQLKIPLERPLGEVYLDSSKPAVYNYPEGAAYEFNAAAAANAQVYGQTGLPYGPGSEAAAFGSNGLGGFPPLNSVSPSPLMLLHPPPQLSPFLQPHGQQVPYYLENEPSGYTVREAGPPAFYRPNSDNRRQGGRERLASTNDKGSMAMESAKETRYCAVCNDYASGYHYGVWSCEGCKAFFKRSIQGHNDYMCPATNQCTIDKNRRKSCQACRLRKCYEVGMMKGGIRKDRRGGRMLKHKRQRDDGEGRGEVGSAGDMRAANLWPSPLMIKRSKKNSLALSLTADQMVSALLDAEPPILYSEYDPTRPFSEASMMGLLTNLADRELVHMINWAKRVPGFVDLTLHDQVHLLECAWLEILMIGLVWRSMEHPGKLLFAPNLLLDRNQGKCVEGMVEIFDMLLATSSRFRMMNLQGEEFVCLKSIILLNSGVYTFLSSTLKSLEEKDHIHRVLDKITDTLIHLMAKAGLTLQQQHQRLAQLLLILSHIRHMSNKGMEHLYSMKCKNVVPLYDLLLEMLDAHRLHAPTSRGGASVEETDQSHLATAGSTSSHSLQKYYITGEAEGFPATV

On to `NC(Cc1ccc(Cl)cc1)C(=O)O` (stereo not given), for which the Potency result (in [1]; in [2]; in test [3]; in test [4]; in the test with Aromatase (Homo sapiens); in test [5]) was “inactive” each time. Further, the Potency result in test [6], in test [7] and in test [8] was “inactive” throughout. The ratio activity, negative = inhibition in [9] was -10.6% [at 0.55 µM] (inactive). Also, the activity change, negative = cytotoxicity is 2.82% [at 0.55 µM] (inactive) in [10] and 4.79% [at 0.55 µM] (inactive) in test [13]. In [11], the viability change, negative = cytotoxic is 0.376% [at 0.756 µM] (inactive). Also, in test [12], the activation is 1.36% [at 0.55 µM] (inactive).

Consider `CC(C)(C)NCC(O)c1cc(O)cc(O)c1` (stereo not given), for which the Potency entry (in test [1]; in test [2]; in test [3]; in test [4]; with Aromatase (Homo sapiens); in test [5]) was “inactive” in each case. Also, the Potency result in [6], in test [7], in test [8], in test [10], in test [14] and in test [11] was “inactive” each time. Besides, the Potency entry in test [15], in [12] and in test [13] was “inactive” in each case.

In the case of `CCOC(=O)C(C)C(C)=O` (stereo not given), the Potency entry (in test [1]; in test [2]; in [3]; in test [4]; with Aromatase (Homo sapiens); in test [5]) was “inactive” in each case. Further, the Potency result in test [6], in [7], in test [10], in test [14], in [11] and in test [15] was “inactive” in each case. Moreover, the Potency result in [13] is “inactive”.

`COc1ccc(CCN(C)CCCC(C#N)(c2ccc(OC)c(OC)c2)C(C)C)cc1OC` (stereo not given): the Potency was 26.6 µM (active) and 30.6 µM (active) in test [1]; “inactive and 30.6 µM (active)” in test [4]; 27.3 µM (active) in test [5]. The Potency entry in test [2], in [3] and in [13] was “inactive” in each case.

Consider `CCCCCC(=O)O[C@]1(C(C)=O)CC[C@H]2[C@@H]3CCC4=CC(=O)CC[C@]4(C)[C@H]3CC[C@@]21C`, for which the Potency in test [1] was 10.6 µM (active) and 19.2 µM (active); with Aromatase (Homo sapiens), “inactive and 54.1 µM (active)”; in [11], 54.1 µM (active); in test [13] it was 48.6 µM (active) and 29.8 µM (active). The Potency result in test [2], in [16], in [4], in [5], in test [6] and in test [7] was “inactive” throughout. Moreover, the Potency result in [8] and in [15] was “inactive” throughout.

With `Cc1cc(Cc2cc(C)cc(C(C)(C)C)c2O)c(O)c(C(C)(C)C)c1`, the Potency in [1] was 6.89 µM (active) and 8.63 µM (active); in [3] it was 22 µM (active) and 24.5 µM (active); in [4], 68.9 µM (active); with Aromatase (Homo sapiens) it was 30.8 µM (active) and 48.6 µM (active); in test [5], 54.8 µM (active) and 61.1 µM (active); in test [11], 17.3 µM (active) and 27.3 µM (active). The Potency in test [15] was 11 µM (active) and 13.8 µM (active); in test [13], 17.5 µM (active) and 15.5 µM (active). The Potency result in test [2], in test [6] and in [7] was “inactive” throughout.

On to `COc1ccc(CCN2CCC(Nc3nc4ccccc4n3Cc3ccc(F)cc3)CC2)cc1`, for which the Potency is 5.96 µM (active) and 1.57 µM (active) in [1]; 12.6 µM (active) in [3]; 55.7 µM (active) in test [4]; 6.25 µM (active) in the test with Aromatase (Homo sapiens); 26.6 µM (active) and 12.5 µM (active) in test [5]; 23.7 µM (active) and 9.9 µM (active) in test [7]. The Potency in test [10] was 4.46 µM (active) and 26.6 µM (active); in test [11], 6.25 µM (active) and 26.6 µM (active); in test [13] it was 2.81 µM (active) and 7.5 µM (active). Besides, the Potency result in test [2], in [6] and in test [12] was “inactive” throughout.

As to `Cc1occc(=O)c1OC(=O)C(C)C`, the Potency result (in [1]; in test [2]; in [3]; in test [4]; in the test with Aromatase (Homo sapiens); in test [5]) was “inactive” each time. In addition, the Potency entry in [6], in test [7], in [10], in test [11], in test [12] and in test [13] was “inactive” each time.
